# Results from PubChem BioAssay (NCATS).
# Results filed as inconclusive are left out. Entries that show only a call come without a potency. A number with no mark means an inactive call. The source made the active and inactive calls. Calls come from the whole dose curve; as a rule, active = well fitted inhibition curve with a large enough effect; inconclusive = small, poorly fitted or top-dose-only effect; inactive = flat fitted curve, though single readings scatter.
# Key:
# [1] = system: FAB9; assay: qHTS profiling for inhibitors of Plasmodium falciparum proliferation (AID 504749); details: P. falciparum in erythrocytes, SYBR Green DNA, 72 h; series mostly up to 28.7 µM
# How it was run: (§1)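 Infected RBCs, 0.3% parasitemia/2.5% Hct final; cpd 72 h, 37 C, 5% CO2; lysis buffer with saponin/triton/SYBR Green I, o/n RT dark; FI 485/535; norm. to artemisinin (0.29 uM) and DMSO.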
# [2] = system: GB4; assay: as above; details: P. falciparum in erythrocytes, SYBR Green DNA, 72 h; series mostly up to 28.7 µM
# How it was run: as §1
# [3] = system: HB3; assay: as above; details: P. falciparum in erythrocytes, SYBR Green DNA, 72 h; series mostly up to 28.7 µM
# How it was run: as §1
# [4] = system: ICS; assay: as above; details: P. falciparum in erythrocytes, SYBR Green DNA, 72 h; series mostly up to 28.7 µM
# How it was run: as §1
# [5] = system: JCK; assay: as above; details: P. falciparum in erythrocytes, SYBR Green DNA, 72 h; series mostly up to 28.7 µM
# How it was run: as §1
# [6] = system: N140; assay: as above; details: P. falciparum in erythrocytes, SYBR Green DNA, 72 h; series mostly up to 28.7 µM
# How it was run: as §1
# [7] = system: P93_24; assay: as above; details: P. falciparum in erythrocytes, SYBR Green DNA, 72 h; series mostly up to 28.7 µM
# How it was run: as §1
# [8] = system: P94_40; assay: as above; details: P. falciparum in erythrocytes, SYBR Green DNA, 72 h; series mostly up to 28.7 µM
# How it was run: as §1
# [9] = system: PAD; assay: as above; details: P. falciparum in erythrocytes, SYBR Green DNA, 72 h; series mostly up to 28.7 µM
# How it was run: as §1
# [10] = system: PC15; assay: as above; details: P. falciparum in erythrocytes, SYBR Green DNA, 72 h; series mostly up to 28.7 µM
# How it was run: as §1
# [11] = system: PC26; assay: as above; details: P. falciparum in erythrocytes, SYBR Green DNA, 72 h; series mostly up to 28.7 µM
# How it was run: as §1
# [12] = system: PC49; assay: as above; details: P. falciparum in erythrocytes, SYBR Green DNA, 72 h; series mostly up to 28.7 µM
# How it was run: as §1
# [13] = system: SC27B; assay: as above; details: P. falciparum in erythrocytes, SYBR Green DNA, 72 h; series mostly up to 28.7 µM
# How it was run: as §1
# [14] = system: TAB109; assay: as above; details: P. falciparum in erythrocytes, SYBR Green DNA, 72 h; series mostly up to 28.7 µM
# How it was run: as §1
# [15] = system: TAB113; assay: as above; details: P. falciparum in erythrocytes, SYBR Green DNA, 72 h; series mostly up to 28.7 µM
# How it was run: as §1
# [16] = system: W2; assay: as above; details: P. falciparum in erythrocytes, SYBR Green DNA, 72 h; series mostly up to 28.7 µM
# How it was run: as §1
# [17] = system: CRL-7250; assay: Cytotoxic Profiling of Annotated Libraries Using Quantitative High-Throughput Screening (AID 1296008); details: Five cell lines viability, CellTiter-Glo ATP luminescence, 48-72 h; max response: hits give low values
# How it was run: (§2)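 Cytotoxicity was measured as CellTiter-Glo ATP luminescence, read after 10 min at room temperature. Compound treatment of the cells lasted 48 or 72 hr at 37 degrees Celsius in a qHTS format.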
# [18] = system: HEK293; assay: as above; details: Five cell lines viability, CellTiter-Glo ATP luminescence, 48-72 h; max response: hits give low values
# How it was run: as §2
# [19] = system: ECU; assay: qHTS profiling for inhibitors of Plasmodium falciparum proliferation (AID 504749); details: P. falciparum in erythrocytes, SYBR Green DNA, 72 h; series mostly up to 28.7 µM
# How it was run: as §1
# [20] = system: TAB165; assay: as above; details: P. falciparum in erythrocytes, SYBR Green DNA, 72 h; series mostly up to 28.7 µM
# How it was run: as §1
# Note: nearly all actives have a fitted effect of over 60% in size.
# Potency is the fitted concentration of half-maximal effect.
smiles,measurement,setting,value
CCOC(=O)COc1ccc2c(C)c(CCN(CC)CC)c(=O)oc2c1Cl,Potency,[1],inactive
same,Potency,[2],inactive
same,Potency,[3],inactive
same,Potency,[4],inactive
same,Potency,[5],inactive
same,Potency,[6],inactive
same,Potency,[7],inactive
same,Potency,[8],inactive
same,Potency,[9],inactive
same,Potency,[10],inactive
same,Potency,[11],inactive
same,Potency,[12],inactive
same,Potency,[13],inactive
same,Potency,[14],inactive
same,Potency,[15],inactive
same,Potency,[16],inactive
same,Potency,[17],29.9 µM (active)
same,outcome,[18],inactive
CCC(C(=O)OCCN(CC)CC)c1ccccc1 (stereo not given),Potency,[19],inactive
same,Potency,[1],inactive
same,Potency,[3],inactive
same,Potency,[4],inactive
same,Potency,[5],inactive
same,Potency,[6],inactive
same,Potency,[7],inactive
same,Potency,[8],inactive
same,Potency,[9],inactive
same,Potency,[10],inactive
same,Potency,[11],inactive
same,Potency,[12],inactive
same,Potency,[13],inactive
same,Potency,[14],inactive
same,Potency,[15],inactive
same,Potency,[20],inactive
same,Potency,[16],15.1 µM (active)
same,outcome,[17],inactive
same,max response,[18],3.62%
CC(=O)Oc1ccc(C(c2ccc(OC(C)=O)cc2)c2ccccn2)cc1,Potency,[19],inactive
same,Potency,[1],inactive
same,Potency,[2],inactive
same,Potency,[3],inactive
same,Potency,[4],inactive
same,Potency,[6],inactive
same,Potency,[7],inactive
same,Potency,[8],inactive
same,Potency,[9],inactive
same,Potency,[10],inactive
same,Potency,[11],inactive
same,Potency,[12],7.08 µM (active)
same,Potency,[13],inactive
same,Potency,[14],inactive
same,Potency,[15],inactive
same,Potency,[20],inactive
same,Potency,[16],inactive
same,max response,[17],-7.93%
Cc1cc(O)c(C(C)C)cc1Cl,Potency,[19],inactive
same,Potency,[1],inactive
same,Potency,[4],10 µM (active)
same,Potency,[5],inactive
same,Potency,[6],inactive
same,Potency,[7],inactive
same,Potency,[8],inactive
same,Potency,[9],inactive
same,Potency,[10],inactive
same,Potency,[11],inactive
same,Potency,[12],inactive
same,Potency,[13],inactive
same,Potency,[14],inactive
same,Potency,[15],inactive
same,max response,[17],-3.05%
same,outcome,[18],inactive
O=C(CCCN1CCC(O)(c2ccc(Br)cc2)CC1)c1ccc(F)cc1,Potency,[19],inactive
same,Potency,[1],inactive
same,Potency,[2],5.73 µM (active)
same,Potency,[4],3.55 µM (active)
same,Potency,[12],0.398 µM (active)
same,Potency,[13],inactive
same,Potency,[14],3.16 µM (active)
same,Potency,[16],1.44 µM (active)
same,max response,[17],2.7%
